HEK293 tox = qHTS of GLP-1 Receptor Inverse Agonists: Cytotox Screen; hit rate 0.13% among 410,000; HEK293 cAMP-luciferase reporter cells, luminescence, 24 h; Potency, µM (top dose mostly 38.3 µM), for the others: at the highest dose activity change, negative = inhibition, hits mostly inhibitors;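 note: loss of luciferase light is scored as toxicity; % is set by controls: 0 for no effect and ±100 for the full control effect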
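Cells in DMEM/10% Nu serum/1% pen-strep, 1536-well format. Pre-incubated 12 h, dosed with 23 nL compound, incubated a further 24 h. Luciferase detection, 12 min at room temp, luminescence.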
BRCA1 expr up = qHTS Assay to Identify Small Molecule Activators of BRCA1 Expression; MCF7-BRCA1-FFLuc reporter, luminescence, 48 h; response scale: scaled: vehicle 0%, 10 µM genistein 100%; Potency, µM (doses to about 46.1 µM), without a hit: at the highest dose activation, actives largely listed as activators; hit rate 1.1% among 380,000; AID 624202, 2012; note: nearly all actives have a fitted effect of over 80% in size
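Luminescence from a BRCA1-driven firefly luciferase in MCF7 cells was read after 48 h compound exposure at 37 C. Data normalized against DMSO and a 10microM genistein activation control, then curve-fitted across the titration.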
GLP1R ag = qHTS of GLP-1 Receptor Agonists; Glucagon-like peptide 1 receptor (Homo sapiens), P43220; HEK293 GLP-1R CRE-luciferase, luminescence, 4-6 h; cells express a hypersensitive GLP-1R form; Potency, µM (titrated, usually from 45.6 µM), without a hit: at the highest dose activation, actives largely listed as activators; hit rate 0.007% among 380,000; note: % of control where 0% means no effect
Target sequence (P43220 whole entry, looked up): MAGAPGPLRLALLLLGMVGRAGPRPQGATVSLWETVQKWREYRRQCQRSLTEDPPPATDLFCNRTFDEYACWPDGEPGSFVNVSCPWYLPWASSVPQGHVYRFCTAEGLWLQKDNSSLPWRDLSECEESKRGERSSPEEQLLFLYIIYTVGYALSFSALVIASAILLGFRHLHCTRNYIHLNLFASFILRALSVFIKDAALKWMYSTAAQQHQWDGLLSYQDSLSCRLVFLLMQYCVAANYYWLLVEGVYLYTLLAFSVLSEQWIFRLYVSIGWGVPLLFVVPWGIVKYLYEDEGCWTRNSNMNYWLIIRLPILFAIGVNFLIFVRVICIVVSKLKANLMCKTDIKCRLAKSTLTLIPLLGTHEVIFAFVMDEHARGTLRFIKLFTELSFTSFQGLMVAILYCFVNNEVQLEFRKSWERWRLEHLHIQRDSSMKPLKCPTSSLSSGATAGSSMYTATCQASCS
GLP1R inv ag = qHTS of GLP-1 Receptor Inverse Agonists (Inhibition Mode). HEK293 GLP-1R CRE-luciferase, luminescence, 24 h; GLP-1R form is constitutively active. Glucagon-like peptide 1 receptor (Homo sapiens), P43220. hit rate 1.6% among 410,000. Potency, µM (titrated, usually from 38.3 µM), without a hit: at the highest dose activity change, negative = inhibition, usual class: inhibitors; note: % is set by controls: 0 for no effect and ±100 for the full control effect; nearly all actives have a fitted effect of over 55% in size
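qHTS in 1536-well format: reporter HEK293 cells expressing constitutive GLP-1R activity in DMEM + 10% Nu serum, 24 hr with compounds at 37 deg C, luminescence read after 12 min with detection reagent.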
Mito fusion yeast = qHTS Assay for Small Molecule Inhibitors of Mitochondrial Division or Activators of Mitochondrial Fusion; hit rate 0.23% among 320,000; Potency, µM (highest dose often 46.1 µM), for the others: at the top dose growth rescue (activation), usual class: activators; S. cerevisiae fusion-defective mutant growth rescue, CellTiterGlo 48 h; AID 485298, 2010; note: % of control where 0% means no effect; nearly all actives have a fitted effect of over 45% in size
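Yeast fusion mutant, YPEG (non-fermentable carbon), compound, 48 h at 37C non-permissive; CellTiterGlo added, 10 min RT, luminescence read. Rescued growth = division inhibition.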
Starred values were filed as active, the others as inactive; i = inactive; ? = inconclusive; . = no result shown; [ ] = dose if it differs, or a comment. This is a sample that favours compounds with a hit; in the whole collection about 2.8% have one here. Calls come from the whole dose curve; as a rule, active = well fitted curve in the direction sought with a large enough effect; inconclusive = small, poorly fitted or top-dose-only effect, or another doubt; inactive = no such curve, though single readings can be large; an effect the other way counts as inactive or inconclusive. Potency is the fitted concentration of half-maximal effect.

SMILES	HEK293 tox	BRCA1 expr up	GLP1R ag	GLP1R inv ag	Mito fusion yeast
COC(=O)c1sccc1S(=O)(=O)N(CC(=O)Nc1cccc(C)c1C)c1ccc(C)c(C)c1	-17%	.	.	11µM*	.
CCC1CCc2sc(C(=O)N(C)CC(=O)Nc3ccc(OC)cc3)cc2C1 (centres undefined)	-5%	-22%	14%	10µM*	19%
CC(=O)Oc1c(-c2ccc(Br)o2)oc2ccccc2c1=O	i	-1%	0%	5.6µM*	-4%
COc1ccc(C(=O)NCC(=O)N/N=C/c2cccnc2)cc1OC	2%	0%	7%	6%	-2%
C=CCn1c(=NC(=O)CN2C(=O)CCC2=O)sc2cc(S(N)(=O)=O)ccc21	-2%	-1%	5%	22%	2%
COc1cccc(CNC(=O)CC(NC(=O)c2ccccc2)c2ccccc2)c1 (centres undefined)	-6%	-11%	-2%	-2%	-3%
CC(=O)c1ccc(-c2csc(N3CCC(C(N)=O)CC3)n2)cc1	.	.	.	.	-5%
CCc1cc2c(=O)n(-c3ccccc3)c(SCC(N)=O)nc2s1	-10%	7%	-1%	1%	1%
c1ccc(CCc2nc3ccccc3[nH]2)cc1	-8%	6.3µM*	-3%	-4%	-15%
N=C1SCC(=O)N1c1nc(-c2ccccc2)cs1	1%	7.9µM*	-4%	23%	-3%
O=C1CCCN1CCNC(=S)Nc1ccccc1	23%	-5%	-3%	6%	-2%
O=C(COc1ccc2c(c1)OCO2)Nc1nccs1	13%	3.2µM*	-1%	?	-21%
COc1ccc(Nc2nc(N)c(C(=O)c3ccc(F)cc3)s2)cc1	13%	-33%	-12%	?	4%
C[C@H](CO)N1C[C@H](C)[C@@H](CN(C)Cc2ccc(Cl)c(Cl)c2)Oc2c(NS(=O)(=O)c3ccc(F)cc3)cccc2C1=O	?	0%	-1%	11µM*	.
CCC(=O)N1CCN(c2ccc(NC(=O)c3cc4ccccc4o3)cc2Cl)CC1	-6%	-92%	-38%	11µM*	17%
Cc1cc(C(F)(F)F)cc(NNC(=O)NC(=O)c2c(F)cccc2Cl)n1	-1%	-13%	20%	11µM*	-8%
N#C/C(=C(/O)CN1CCN(c2ccccc2F)CC1)c1nc(-c2ccc(Cl)cc2)cs1	2%	-25%	-5%	?	4%
O=C(COC(=O)c1cc(F)c(F)cc1Cl)NC1CCCCCC1	-14%	1%	-3%	-12%	.
O=C(NCCc1c[nH]c2ccccc12)c1ccccc1	9%	13µM*	4%	-2%	-2%
CCc1cccc(CC)c1-n1c(SCC(=O)N2CCCc3ccccc32)nc(O)cc1=O	-18%	-2%	-1%	10µM*	.
Cc1ccc(S(=O)(=O)CCC(=O)Nc2nnc(-c3cccs3)o2)cc1	12%	-27%	-4%	13%	2%
CCOC(=O)C1CCN(C(=O)c2cc3ccc4cccnc4c3[nH]2)CC1	-2%	.	.	1%	.
COc1ccc(C(=O)Nc2ccc(N3CCN(C)CC3)cc2)cc1OC	3%	2µM*	13%	7%	0%
COCC(=O)n1nc(-c2ccc(C)cc2)nc1NCc1ccc(F)cc1	-7%	10µM*	4%	9%	-2%
O=C(/C=C/c1ccccc1[N+](=O)[O-])Nc1ccccc1	-20%	7.1µM*	-5%	-17%	0%
SMILES	HEK293 tox	BRCA1 expr up	GLP1R ag	GLP1R inv ag	Mito fusion yeast
Cc1cccc(C(O)(C(=O)NNc2ccc3ccccc3n2)c2cccc(C)c2)c1	-3%	-61%	-4%	4.5µM*	-1%
CC1(C)CC(=O)C(C=NC2CC(C)(C)NC(C)(C)C2)=C(O)C1	2%	9%	-6%	-1%	1%
Cn1c(=O)n(CCCc2ccccc2)c(=O)c2c1nc1n2CCN1c1ccccc1	-9%	.	.	13%	.
CC(=O)CC(c1ccccc1)S(=O)(=O)c1ccc(C)cc1 (centres undefined)	?	-3%	-6%	2%	-1%
N#Cc1c(N2C(=O)Nc3ccccc3N2O)sc2c1CCCC2	12%[7.66 µM]	11µM*	0%	2%[7.66 µM]	-1%
COc1ccc(-c2cc(C(=O)N3CCN(c4cccc(C)c4C)CC3)c3ccccc3n2)cc1OC	4%	-55%	-1%	?	12%
CC(C)C1C(=O)N(Cc2cn(CCC3OCCCO3)nn2)CCS(=O)(=O)N1Cc1ccc(-c2ccc(F)nc2)cc1 (centres undefined)	-7%	0%	6%	-2%	.
c1ccc(CCSc2ncnc3nc[nH]c23)cc1	-2%	3.2µM*	-9%	-21%	18µM*
CN(C)c1ccc(CN(Cc2ccco2)C(=O)c2ccc(C(C)(C)C)cc2)cc1	0%	.	.	11µM*	.
COc1ccc(C2CC(c3ccccc3OC(C)=O)=NN2C(=O)/C=C/c2ccccc2)cc1 (centres undefined)	-4%	7%	0%	3%	?
COc1ccc(NC(=S)N(CCc2c(C)[nH]c3ccc(C)cc23)Cc2ccco2)cc1	-18%	-36%	1%	?	26%
CC(=O)c1ccc(OCc2cc(C(=O)N(C)C3CCOC3)no2)cc1 (centres undefined)	1%	13µM*	2%	6%	1%
COc1ccc(C(O)(c2ccccc2OC)C(CN2CCOCC2)c2ccccc2)cc1 (centres undefined)	-1%	-36%	1%	10µM*	1%
COc1cccc(NC(=O)c2ccccc2)c1	5%	8.9µM*	10%	11%	-9%
CC(NC(=O)c1ccc2c(c1)OCO2)c1ccccc1 (centres undefined)	1%	5%	7%	0%	-2%
CCOC(=O)C1(CCOc2ccccc2)CCN(Cc2cccc(OC)c2OC)CC1	-4%	-46%	21%	10µM*	4%
Nc1ccc2nc(CCCCc3nc4ccccc4[nH]3)[nH]c2c1	-15%	-3%	1%	18%	-2%
COc1ccc(-c2csc(C(O)c3ccc(F)c(F)c3)n2)cc1 (centres undefined)	-7%	0%	8%	11µM*	.
COc1ccccc1CC(=O)c1ccc(OCc2ccccc2)cc1	1%	8.9µM*	18%	2%	10%
Clc1ccc(-n2ncc3c(NC4CCCC4)ncnc32)cc1	-23%	.	.	?	.
Cc1sc2ncn(/N=C/c3cn(-c4ccccc4)nc3-c3ccccc3)c(=O)c2c1C	.	5%	.	.	.
C=CCNC(=O)c1ccc(-c2nc(-c3ccc(Cl)c(Cl)c3)cs2)cc1	-10%	2%[1.84 µM]	-15%	0%	1%
